Rows were chosen to be rich in hits. Some 7.9% of all compounds tested hit in one or more screens of this group.
SW480 rerep: A quantitative high throughput screen for small molecules that induce DNA re-replication in SW480 colon adenocarcinoma cells; AID 624297, 2012; SW480 DNA re-replication, Hoechst DNA content imaging, 48 h; 1.8% of 340,000 active; Potency, µM (series often up to 46.1 µM), most hits filed as activators; note: nearly all actives have a fitted effect of over 55% in size
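250 cells/well; 23 nL cpd via pin tool; 48 hr, 37 C, 5% CO2; Hoechst 40 min; imager read of total nuclear intensity, ex 405/em 500-530 nm.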
MCF10A rerep: A quantitative high throughput screen for small molecules that induce DNA re-replication in MCF 10a normal breast cells. Potency, µM (doses to about 46.1 µM), usual class: activators. 2.9% of 350,000 active. MCF 10A DNA re-replication, Hoechst nuclear intensity, 48 h; note: nearly all actives have a fitted effect of over 50% in size
KB-V1 cytotox: qHTS assay for MDR1-selective chemotherapeutics: Primary screen using the drug-selected MDR subline cells KB-V1. 3.4% of 400,000 active. KB-V1 MDR cells viability, CellTiter-Glo, 72 h. Potency, µM (doses to about 46.1 µM), usual class: cytotoxic; note: nearly all actives have a fitted effect of over 60% in size
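Readout: CellTiter-Glo luminescence, 10 min after addition. Cells: KB-V1 MDR subline, 72 h at 37 degrees C with compound. Analysis: corrected, normalized data fitted to concentration-effect curves.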
HT1080 IDH1KD tx: qHTS for induction of synthetic lethality in tumor cells producing 2HG: qHTS for the HT-1080-IDH1KD cell line; 2% of 360,000 active; HT-1080 IDH1 knockdown viability, ATP luminescence, 48 h; Potency, µM (top dose mostly 46.1 µM), actives largely listed as cytotoxic; AID 686971, 2013
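Luminescent ATP read-out (CellTiter-Glo, 10 min at room temperature) after 48 h compound exposure at 37 °C gave viability of IDH1-knockdown HT-1080 cells. Activity was normalised to DMSO and cell-free wells, then fitted as concentration-response curves.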
HT1080NT lethal: qHTS for induction of synthetic lethality in tumor cells producing 2HG: qHTS for the HT-1080-NT fibrosarcoma cell line. 1.6% of 360,000 active. HT-1080-NT fibrosarcoma viability, CellTiter-Glo ATP luminescence, 48 h. Potency, µM (titrated, usually from 46.1 µM), most hits filed as cytotoxic;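 note: NT is the 2HG producing partner of a matched IDH1 knockdown line; nearly all actives have a fitted effect of over 55% in size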
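750 cells/well, RPMI + 5% FBS; 2 h settle, compound pin-transfer, 48 h at 37 degrees C. CellTiter-Glo 10 min RT, luminescence. Normalized to DMSO and media-only wells.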
KB-3-1 cytotox: qHTS assay for MDR1-selective chemotherapeutics: Primary screen using the parental adenocarcinoma cell KB-3-1; KB-3-1 viability, CellTiter-Glo ATP luminescence, 72 h; Potency, µM (highest dose often 46.1 µM), hits mostly cytotoxic; AID 1347075, 2019; 1.4% of 400,000 active; note: nearly all actives have a fitted effect of over 60% in size
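72 h, 37 °C compound treatment of KB-3-1 parental cells; CellTiter-Glo added, 10 min, luminescence read. Data corrected against DMSO-only plates and normalized before curve fitting.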
Numbers stand for hits; – = inactive; ? = inconclusive; · = no result given. Calls come from the whole dose curve; as a rule, active = well fitted curve in the direction sought with a large enough effect; inconclusive = small, poorly fitted or top-dose-only effect, or another doubt; inactive = no such curve, though single readings can be large; an effect the other way counts as inactive or inconclusive.

SMILES	SW480 rerep	MCF10A rerep	KB-V1 cytotox	HT1080 IDH1KD tx	HT1080NT lethal	KB-3-1 cytotox
N#CC1=C(N)Oc2c(oc(CO)cc2=O)C1c1ccccc1[N+](=O)[O-] (configuration not stated)	5.8µM	?	–	–	–	–
Cc1ccccc1Nc1c(-c2ccc(N3CCOCC3)cc2)nc2ccc(Br)cn12	·	·	–	·	·	–
Oc1cccc(/C=N/N2CCN(C3c4ccccc4-c4ccccc43)CC2)c1	–	?	–	23.1µM	?	–
Cn1c(CC(=O)NCCO)c(Sc2ccccc2)c2ccccc21	–	–	–	–	–	–
O=C(NCc1ccc(OC(F)(F)F)cc1)c1cccc2c1C(=O)c1ccc(N3CCC(Cc4ccccc4)CC3)cc1S2(=O)=O	–	5.8µM	–	–	–	–
CCn1ncc(C2=NOC(C(=O)Nc3c(C)n(C)n(-c4ccccc4)c3=O)C2)c1C (configuration not stated)	–	–	–	–	–	–
O=C(Nc1cccnc1)c1ccc(COc2ccccc2Br)o1	?	21µM	?	10µM	4.5µM	16µM
CC(=O)Nc1sc2c(c1C(c1ccncc1)N1CCOCC1)CCCC2 (configuration not stated)	–	–	–	–	–	–
CC(c1ccccc1)N1C(=O)c2cccnc2C1=O (configuration not stated)	–	?	–	–	–	–
Cc1ccc2oc(C(F)(F)C(F)F)cc(=O)c2c1	–	–	–	–	–	?
CCOc1ccc(N=Nc2ccc(O)c3ncccc23)cc1	?	?	–	?	?	–
CC12CC3CC(C)(C1)CC(C(=O)NCc1ccco1)(C3)C2	–	–	–	–	–	–
O=[N+]([O-])c1ccc(Nc2nc(NCCN3CCOCC3)nc(Nc3ccc(I)cc3)n2)cc1	·	·	–	·	·	?
COc1cccc(S(=O)(=O)N(C)C[C@H]2Oc3cc(Br)ccc3S(=O)(=O)N([C@@H](C)CO)C[C@H]2C)c1	·	·	9.2µM	–	–	–
CCOc1cc(NC(=S)Nc2cccc(C)c2)c(OCC)cc1NC(=O)CC(C)C	–	–	3.26µM	–	?	–
COc1cc(N=c2ssnc2Cl)cc(OC)c1	?	?	–	–	–	–
NCCCNCCCCNCCCN	–	–	–	–	–	–
CCN(CC)S(=O)(=O)c1ccc(N2CCN(c3cccc(OC)c3)CC2)c([N+](=O)[O-])c1	–	–	2.9µM	?	–	–
COC(=O)c1ccc(COC(=O)c2ccc(CS(=O)(=O)c3ccc(C)cc3)cc2)cc1	–	–	–	?	–	–
O=C(CSC1=NCCN1)Nc1cccc(C(F)(F)F)c1	–	?	–	26µM	–	–
O=[N+]([O-])c1cc(/C=N/O)ccc1N1CCCC1	–	–	?	–	–	?
N#CC1=C(N)Oc2cc(O)ccc2C1c1ccccc1 (configuration not stated)	–	?	18.4µM	?	?	?
CCS(=O)(=O)NCCc1cc2ccc(C)cc2[nH]c1=O	–	–	20.6µM	–	–	–
CCOc1ccc(C(=O)N2CCC(C(=O)c3ccc4c(c3)OCCO4)CC2)cc1	–	–	4.11µM	–	–	–

From PubChem
